Drawing on PubChem BioAssay (NCI), this text covers growth for 17 molecules.

Common to all, as to assay: NCI-60 one-dose screen, 48 h (100 = growth as untreated, 0 = no growth, -100 = all killed)
In one test the test system is NCI/ADR-RES ovarian. Particulars: 10 µM.
The next test deals with T-47D breast. Conditions: 10 µM.
The next test relates to BT-549 breast. Particulars: 10 µM.
The subject of the next test is MDA-MB-435 melanoma. Conditions: 10 µM.
A further test relates to SW-620 colon. Conditions: 10 µM.
The test system of the next test is MCF7 breast. Conditions: 10 µM unless noted.
Another test deals with HCT-116 colon. Particulars: 10 µM.
Another test deals with HCC-2998 colon. Particulars: 10 µM.
The subject of another test is KM12 colon. Particulars: 10 µM.

Several values for one entry are separate records, joined by “and”; a condition that tells them apart may be missing. Identical values can stand only once. Compounds without any hit were thinned out: in the full panel of roughly 83,000, 20% have a hit.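 Percent growth is the endpoint: 0 to 100 indicates growth inhibition (40 means 60% inhibition), 0 means no net growth, and negative values indicate cell death.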 Activity calls are given as the source filed them. How the source made its calls: active means growth percent below 10; inactive means the rest.

Regarding `COC(C(=O)C(O)C(C)O)C1Cc2cc3cc(OC4CC(OC(C)=O)C(OC5CC(O)C(OC)C(C)O5)C(C)O4)cc(O)c3c(O)c2C(=O)C1OC1CC(OC2CC(OC3CC(C)(O)C(OC(=O)C(C)C)C(C)O3)C(O)C(C)O2)C(O)C(C)O1` (stereo unspecified), the growth in the test on NCI/ADR-RES ovarian was 47.4% (inactive); with T-47D breast it was -24.1% (active); with BT-549 breast, -74.8% (active); with MDA-MB-435 melanoma, -89.4% (active); with SW-620 colon, -12% (active); with MCF7 breast, 1.47% (active). In addition, the figures for the growth with HCT-116 colon, in the test on HCC-2998 colon and in the test on KM12 colon were -40.2% (active), -94.4% (active) and -10.4% (active), respectively.

For the molecule `O=c1[nH]c2ccccc2n1C1CCN(CCCC(c2ccc(F)cc2)c2ccc(F)cc2)CC1`, the growth in the test on NCI/ADR-RES ovarian is 48.3% (inactive) and 23.7% (inactive); with T-47D breast, 55.7% (inactive) and 10.2% (inactive); in the test with BT-549 breast, 35.8% (inactive) and 18.5% (inactive); in the test on MDA-MB-435 melanoma, -81% (active) and 19% (inactive); with SW-620 colon it was -21.1% (active) and 19.2% (inactive); with MCF7 breast it was 65% (inactive) and 6.06% (active). Further, the growth with HCT-116 colon was -68.6% (active) and -39.9% (active); in the test with HCC-2998 colon it was 7.86% (active) and -80.1% (active); with KM12 colon, -0.627% (active) and 25.7% (inactive).

As for `COc1cc([N+](=O)[O-])c2ncccc2c1[N+](=O)[O-]`, the growth in the test with NCI/ADR-RES ovarian was 81.7% (inactive); in the test on T-47D breast, 50.9% (inactive); with BT-549 breast, 98.2% (inactive); in the test on MDA-MB-435 melanoma it was 44.8% (inactive); in the test on SW-620 colon it was -61.5% (active); with MCF7 breast, 23.3% (inactive). Further, the growth with HCT-116 colon was 14.4% (inactive); in the test on HCC-2998 colon, 102% (inactive); in the test on KM12 colon, 20.3% (inactive).

In the case of `C[C@H]1CC[C@@]2(NC1)O[C@H]1C[C@H]3[C@@H]4CC[C@H]5C[C@@H](O)CC[C@]5(C)[C@H]4CC[C@]3(C)[C@H]1[C@@H]2C`, the growth in the test with MCF7 breast is 29.5% [100 µM] (inactive) and 25.5% [100 µM] (inactive).

As for `CC(Cc1ccc2c(c1)OCO2)NN` (stereo unspecified), the growth was 98.5% (inactive) in the test on NCI/ADR-RES ovarian; 77.5% (inactive) in the test on T-47D breast; 96.7% (inactive) in the test with BT-549 breast; 98.7% (inactive) in the test with SW-620 colon; 91.2% (inactive) in the test with MCF7 breast; 85.4% (inactive) in the test on HCT-116 colon. In addition, the growth with HCC-2998 colon was 101% (inactive); with KM12 colon, 103% (inactive).

Take `O=C1C(=O)c2ccccc2-c2ccccc21`: the growth with NCI/ADR-RES ovarian was -41.5% (active); in the test on T-47D breast, -50% (active); in the test on BT-549 breast, -75% (active); in the test on MDA-MB-435 melanoma, -97.9% (active); in the test with SW-620 colon it was -63.3% (active); with MCF7 breast, -66.4% (active). Moreover, the growth in the test on HCT-116 colon is -81.5% (active); in the test with HCC-2998 colon, -35.4% (active); in the test on KM12 colon, -84.5% (active).

On to `NNc1ccccc1`, for which the growth in the test on NCI/ADR-RES ovarian was 83.1% (inactive); with T-47D breast, 53.9% (inactive); with MDA-MB-435 melanoma it was 88.6% (inactive); in the test on SW-620 colon, 64.5% (inactive); in the test on MCF7 breast, 86.8% (inactive); with HCT-116 colon it was 78.4% (inactive). In addition, the figures for the growth in the test with HCC-2998 colon and in the test with KM12 colon were 104% (inactive) and 64.7% (inactive), respectively.

For the molecule `CCCCCCCC[N+]12CN3CN(CN(C3)C1)C2`, the growth is 98.9% (inactive) with NCI/ADR-RES ovarian; 94.4% (inactive) in the test with BT-549 breast; 95% (inactive) in the test on MDA-MB-435 melanoma; 89.7% (inactive) in the test on SW-620 colon; 91.4% (inactive) in the test on MCF7 breast; 93.6% (inactive) in the test on HCT-116 colon. The values for the growth in the test with HCC-2998 colon and with KM12 colon were 98.3% (inactive) and 98.4% (inactive), respectively.

With `COc1cc(/C=C/[N+](=O)[O-])cc(Br)c1OC`, the growth is 60.2% (inactive) in the test on NCI/ADR-RES ovarian; 16.3% (inactive) in the test on T-47D breast; 8.15% (active) in the test on BT-549 breast; 11% (inactive) with MDA-MB-435 melanoma; 8.38% (active) in the test on MCF7 breast; -91.7% (active) with HCT-116 colon. For the same molecule, the figures for the growth with HCC-2998 colon and with KM12 colon were -90.9% (active) and 15.2% (inactive), respectively.

As to `Cc1cc(C)c(C[N+](C)(C)C)c(C)c1C`, the growth was 4.96% (active) with NCI/ADR-RES ovarian; -0.376% (active) in the test on T-47D breast; 7.59% (active) in the test on BT-549 breast; 9.06% (active) in the test with MDA-MB-435 melanoma; 8.53% (active) in the test with SW-620 colon; -10.7% (active) in the test with MCF7 breast. Further, the growth is 7.93% (active) in the test on HCT-116 colon and 7.87% (active) in the test on KM12 colon.

Turning to `CCOC(=O)c1[nH]cnc1/N=N/N(C)N`, the growth in the test on MCF7 breast was 69.3% [100 µM] (inactive) and -85.5% [100 µM] (active).

As for `C=NCC#N`, the growth is 102% (inactive) and 107% (inactive) in the test on NCI/ADR-RES ovarian; 98.8% (inactive) and 93.6% (inactive) with T-47D breast; 103% (inactive) and 89.3% (inactive) in the test on BT-549 breast; 100% (inactive) and 113% (inactive) in the test with MDA-MB-435 melanoma; 100% (inactive) and 115% (inactive) in the test with SW-620 colon; 109% (inactive) and 92.1% (inactive) in the test with MCF7 breast. For the same molecule, the growth with HCT-116 colon is 98.2% (inactive) and 107% (inactive); in the test with HCC-2998 colon, 100% (inactive) and 125% (inactive); with KM12 colon it was 99.4% (inactive) and 109% (inactive).

In the case of `O=[P+](O)c1ccccc1`, the growth was 106% (inactive) in the test with NCI/ADR-RES ovarian; 99.9% (inactive) in the test on T-47D breast; 104% (inactive) in the test with BT-549 breast; 118% (inactive) with MDA-MB-435 melanoma; 106% (inactive) in the test with SW-620 colon; 95.9% (inactive) with MCF7 breast. The growth with HCT-116 colon was 100% (inactive); in the test with KM12 colon, 107% (inactive).

With `COc1cc2c3cc1Oc1c(OC)c(OC)cc4c1C(Cc1ccc(cc1)Oc1cc(ccc1O)CC3N(C)CC2)N(C)CC4` (stereo unspecified), the growth in the test with MCF7 breast was 33.8% [100 µM] (inactive) and -96.4% [100 µM] (active).

Regarding `C#CC1(O)CCC(C(C)(C)C)CC1` (stereo unspecified), the growth in the test with NCI/ADR-RES ovarian was 106% (inactive); in the test on T-47D breast, 111% (inactive); in the test with BT-549 breast, 122% (inactive); with MDA-MB-435 melanoma it was 89.8% (inactive); in the test on SW-620 colon it was 106% (inactive); in the test with MCF7 breast, 99% (inactive). For the same molecule, the growth in the test with HCT-116 colon was 108% (inactive); in the test on KM12 colon, 100% (inactive).

For the molecule `COc1ccccc1/C=C/[N+](=O)[O-]`, the growth was 91.4% (inactive) with NCI/ADR-RES ovarian; 50.7% (inactive) in the test on T-47D breast; 82.4% (inactive) with BT-549 breast; 39.3% (inactive) in the test on MDA-MB-435 melanoma; 58.8% (inactive) in the test with SW-620 colon; 28.8% (inactive) with MCF7 breast. The growth is 36.2% (inactive) in the test on HCT-116 colon, 88.7% (inactive) in the test with HCC-2998 colon and 65.9% (inactive) in the test with KM12 colon.

Take `CCOP(=O)(OCC)/C(C#N)=C/c1ccc(Br)cc1`: the growth is 107% (inactive) in the test with NCI/ADR-RES ovarian; 90.8% (inactive) with T-47D breast; 104% (inactive) in the test on MDA-MB-435 melanoma; 105% (inactive) in the test on SW-620 colon; 92% (inactive) in the test with MCF7 breast; 101% (inactive) with HCT-116 colon. For the same molecule, the growth in the test with HCC-2998 colon was 102% (inactive); in the test on KM12 colon, 109% (inactive).
